Common to all, as to test: DAPPL (digital affinity profiling via proximity ligation, sequencing); 10 mM Tris-HCl pH 7.5, 50 mM NaCl, 1 mM DTT, 4% glycerol, room temperature, 30 min; GST-TFs on glutathione beads, 16-mer random dsDNA library, 0.1% formaldehyde crosslink after washing; high values mean tight binding
What all share (conditions): protein: recombinant; tags: N-terminal GST; dsDNA, one strand shown

One assay has as its target T1, ERG (Homo sapiens, UniProt P11308 1-479).
T1 sequence: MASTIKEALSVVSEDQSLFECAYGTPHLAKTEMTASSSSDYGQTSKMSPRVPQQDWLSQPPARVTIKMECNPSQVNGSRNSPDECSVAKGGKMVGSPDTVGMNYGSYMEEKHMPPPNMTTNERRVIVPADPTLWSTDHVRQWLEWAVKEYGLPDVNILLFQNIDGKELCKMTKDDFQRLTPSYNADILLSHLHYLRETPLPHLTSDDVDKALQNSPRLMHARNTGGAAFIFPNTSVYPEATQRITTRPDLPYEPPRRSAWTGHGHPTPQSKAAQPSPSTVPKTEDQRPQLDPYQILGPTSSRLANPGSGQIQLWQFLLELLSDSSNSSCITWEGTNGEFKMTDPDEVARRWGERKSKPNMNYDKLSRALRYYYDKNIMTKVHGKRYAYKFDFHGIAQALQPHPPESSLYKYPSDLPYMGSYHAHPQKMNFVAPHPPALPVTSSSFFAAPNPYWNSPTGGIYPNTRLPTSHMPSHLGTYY
The gist of the method:
(§1)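 Each value of binding signal is a hexamer's read frequency for a factor divided by the same hexamer's frequency in the tag-only sample. Barcoded, bead-captured GST fusions of human transcription factors made in yeast were pooled with that sample and incubated with 200 nmole of a random double-stranded 16-mer DNA library in Tris/NaCl/DTT/glycerol buffer at room temperature for 30 min. Washing, 0.1% formaldehyde crosslinking, proximity ligation, PCR and Illumina NextSeq500 sequencing followed.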

Another assay concerns the target ELF1 (Homo sapiens, UniProt P32519 1-619). The gist of the method: as §1
Another assay deals with T2, EHF (Homo sapiens, UniProt Q9NZC4 1-300).
T2 sequence: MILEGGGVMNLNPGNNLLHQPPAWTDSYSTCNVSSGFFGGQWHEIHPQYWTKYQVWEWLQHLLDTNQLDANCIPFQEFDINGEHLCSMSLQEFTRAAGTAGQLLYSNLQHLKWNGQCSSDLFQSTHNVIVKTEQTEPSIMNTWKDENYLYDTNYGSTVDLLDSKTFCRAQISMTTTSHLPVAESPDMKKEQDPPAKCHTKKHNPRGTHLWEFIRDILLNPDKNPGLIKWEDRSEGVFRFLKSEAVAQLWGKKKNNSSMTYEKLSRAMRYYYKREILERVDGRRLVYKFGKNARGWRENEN
The procedure, abridged: as §1

In a further assay the target is ETV5 (Homo sapiens, UniProt P41161 1-510). The procedure, abridged: as §1
Chain of ETV5 (P41161 whole entry): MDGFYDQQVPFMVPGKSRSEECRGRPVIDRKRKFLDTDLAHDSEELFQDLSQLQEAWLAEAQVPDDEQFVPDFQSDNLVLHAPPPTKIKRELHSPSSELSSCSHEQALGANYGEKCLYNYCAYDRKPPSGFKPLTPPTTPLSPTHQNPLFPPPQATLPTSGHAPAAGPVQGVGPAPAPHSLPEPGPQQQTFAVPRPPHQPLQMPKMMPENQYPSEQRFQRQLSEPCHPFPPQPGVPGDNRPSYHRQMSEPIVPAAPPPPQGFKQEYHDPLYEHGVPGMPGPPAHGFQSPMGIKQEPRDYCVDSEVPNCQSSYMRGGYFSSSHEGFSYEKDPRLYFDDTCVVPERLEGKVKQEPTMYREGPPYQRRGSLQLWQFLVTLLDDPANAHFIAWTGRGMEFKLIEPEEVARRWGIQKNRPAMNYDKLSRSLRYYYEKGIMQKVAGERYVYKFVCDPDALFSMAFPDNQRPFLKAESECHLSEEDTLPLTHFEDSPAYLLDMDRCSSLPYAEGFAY
The target of the next assay is T3, ELF3 (Homo sapiens, UniProt P78545 1-371).
T3 sequence: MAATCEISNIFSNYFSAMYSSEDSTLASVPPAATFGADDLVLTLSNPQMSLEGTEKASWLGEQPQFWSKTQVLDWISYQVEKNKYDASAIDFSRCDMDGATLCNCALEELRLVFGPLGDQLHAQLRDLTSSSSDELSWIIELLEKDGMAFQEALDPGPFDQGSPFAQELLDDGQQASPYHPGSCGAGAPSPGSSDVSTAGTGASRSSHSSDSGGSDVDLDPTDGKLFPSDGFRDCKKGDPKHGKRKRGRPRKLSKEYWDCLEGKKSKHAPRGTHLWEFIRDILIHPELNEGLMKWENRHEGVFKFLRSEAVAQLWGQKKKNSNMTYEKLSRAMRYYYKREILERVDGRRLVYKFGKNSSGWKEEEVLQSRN
The gist of the method:
as §1

In the next assay the target is ETV1 (Homo sapiens, UniProt P50549 1-477). The procedure, abridged:
as §1

The target in a further assay is T4, ETV7 (Homo sapiens, UniProt Q9Y603 1-341).
T4 sequence: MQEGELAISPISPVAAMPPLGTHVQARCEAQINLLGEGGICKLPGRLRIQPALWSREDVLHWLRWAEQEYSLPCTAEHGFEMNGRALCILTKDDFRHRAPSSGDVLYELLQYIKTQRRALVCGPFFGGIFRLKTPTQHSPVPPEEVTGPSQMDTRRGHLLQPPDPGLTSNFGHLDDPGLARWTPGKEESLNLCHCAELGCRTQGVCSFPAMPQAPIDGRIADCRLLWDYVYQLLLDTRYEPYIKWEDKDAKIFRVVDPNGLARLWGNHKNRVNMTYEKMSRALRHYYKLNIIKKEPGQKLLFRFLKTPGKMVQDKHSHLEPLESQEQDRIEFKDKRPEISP
The gist of the method: as §1

The target of the next assay is T5, ETV3 (Homo sapiens, UniProt P41162-2 1-143).
T5 sequence: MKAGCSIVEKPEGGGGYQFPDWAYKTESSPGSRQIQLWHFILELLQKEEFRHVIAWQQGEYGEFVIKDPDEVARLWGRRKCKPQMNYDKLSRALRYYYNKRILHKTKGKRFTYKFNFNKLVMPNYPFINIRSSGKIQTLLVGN
The gist of the method:
as §1

A further assay has as its target ETV6 (Homo sapiens, UniProt P41212 1-452). The gist of the method:
as §1

A further assay deals with T6, ELK1 (Homo sapiens, UniProt P19419 1-428).
T6 sequence: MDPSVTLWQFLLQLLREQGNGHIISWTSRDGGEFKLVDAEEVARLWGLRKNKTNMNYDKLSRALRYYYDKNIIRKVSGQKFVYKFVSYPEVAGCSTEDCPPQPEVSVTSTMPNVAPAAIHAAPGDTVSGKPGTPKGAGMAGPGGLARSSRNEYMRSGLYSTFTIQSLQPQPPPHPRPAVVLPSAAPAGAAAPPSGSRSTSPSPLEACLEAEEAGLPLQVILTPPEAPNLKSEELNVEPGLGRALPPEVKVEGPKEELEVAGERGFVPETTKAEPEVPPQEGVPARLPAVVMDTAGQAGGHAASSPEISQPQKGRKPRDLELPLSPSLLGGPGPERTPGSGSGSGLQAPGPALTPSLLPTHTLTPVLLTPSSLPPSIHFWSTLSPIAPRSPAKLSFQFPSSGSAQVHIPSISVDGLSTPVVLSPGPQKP
The procedure, abridged:
as §1

The next assay concerns the target T7, GABPA (Homo sapiens, UniProt Q06546 1-454).
T7 sequence: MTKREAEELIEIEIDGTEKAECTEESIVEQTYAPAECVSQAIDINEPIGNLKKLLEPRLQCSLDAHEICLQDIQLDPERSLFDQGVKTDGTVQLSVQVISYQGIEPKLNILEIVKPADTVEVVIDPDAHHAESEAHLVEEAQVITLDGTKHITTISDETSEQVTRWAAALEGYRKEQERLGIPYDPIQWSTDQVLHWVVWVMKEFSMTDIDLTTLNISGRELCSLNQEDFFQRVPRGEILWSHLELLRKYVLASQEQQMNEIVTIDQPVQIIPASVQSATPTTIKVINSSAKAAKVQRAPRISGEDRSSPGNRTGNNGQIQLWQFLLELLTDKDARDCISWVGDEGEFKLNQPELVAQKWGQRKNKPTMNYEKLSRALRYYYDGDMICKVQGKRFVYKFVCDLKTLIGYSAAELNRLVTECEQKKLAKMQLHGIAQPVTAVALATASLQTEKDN
The gist of the method:
as §1

In another assay the target is SPI1 (Homo sapiens, UniProt P17947 1-270). The procedure, abridged: as §1
A further assay has as its target SPIB (Homo sapiens, UniProt Q01892 1-262). The gist of the method:
as §1

A further assay deals with T8, SPIC (Homo sapiens, UniProt Q8N5J4 1-248).
T8 sequence: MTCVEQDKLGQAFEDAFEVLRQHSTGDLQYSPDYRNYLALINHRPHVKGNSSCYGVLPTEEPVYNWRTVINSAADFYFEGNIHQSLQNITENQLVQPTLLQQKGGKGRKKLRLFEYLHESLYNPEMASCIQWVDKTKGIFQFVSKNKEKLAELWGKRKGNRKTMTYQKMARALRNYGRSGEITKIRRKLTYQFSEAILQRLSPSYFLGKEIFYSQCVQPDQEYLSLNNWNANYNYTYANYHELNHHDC
The gist of the method:
as §1

The target of a further assay is T9, ELK4 (Homo sapiens, UniProt P28324-2 1-405).
T9 sequence: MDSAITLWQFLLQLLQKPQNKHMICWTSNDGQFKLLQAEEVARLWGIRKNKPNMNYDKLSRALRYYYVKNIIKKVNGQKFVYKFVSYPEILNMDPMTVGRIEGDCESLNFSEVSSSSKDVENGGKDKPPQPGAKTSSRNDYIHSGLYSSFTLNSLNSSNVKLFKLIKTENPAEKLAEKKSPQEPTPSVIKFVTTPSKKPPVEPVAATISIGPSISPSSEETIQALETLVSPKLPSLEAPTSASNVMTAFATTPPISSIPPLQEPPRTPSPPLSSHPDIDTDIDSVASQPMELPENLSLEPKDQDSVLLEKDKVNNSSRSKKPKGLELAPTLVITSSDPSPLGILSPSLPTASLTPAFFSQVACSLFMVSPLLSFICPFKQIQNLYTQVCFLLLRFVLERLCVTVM
The gist of the method:
as §1

In the next assay the target is T10, ERF (Homo sapiens, UniProt P50548 1-548).
T10 sequence: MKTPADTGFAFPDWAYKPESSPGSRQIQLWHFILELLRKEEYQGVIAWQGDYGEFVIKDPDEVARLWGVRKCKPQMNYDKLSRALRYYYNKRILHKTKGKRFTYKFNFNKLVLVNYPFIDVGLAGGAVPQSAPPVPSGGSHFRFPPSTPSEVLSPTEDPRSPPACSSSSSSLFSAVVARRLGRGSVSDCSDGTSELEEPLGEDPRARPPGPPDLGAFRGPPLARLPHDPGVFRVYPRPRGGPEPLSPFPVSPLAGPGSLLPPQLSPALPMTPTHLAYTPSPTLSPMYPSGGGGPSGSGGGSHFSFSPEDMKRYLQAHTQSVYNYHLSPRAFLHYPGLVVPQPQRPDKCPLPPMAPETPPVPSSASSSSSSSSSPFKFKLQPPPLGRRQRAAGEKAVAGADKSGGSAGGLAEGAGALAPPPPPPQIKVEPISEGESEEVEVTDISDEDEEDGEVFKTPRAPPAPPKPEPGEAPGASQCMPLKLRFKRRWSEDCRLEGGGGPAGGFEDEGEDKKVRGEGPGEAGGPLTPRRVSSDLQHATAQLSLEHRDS
The procedure, abridged: as §1

The target of another assay is T11, ETS2 (Homo sapiens, UniProt P15036 1-469).
T11 sequence: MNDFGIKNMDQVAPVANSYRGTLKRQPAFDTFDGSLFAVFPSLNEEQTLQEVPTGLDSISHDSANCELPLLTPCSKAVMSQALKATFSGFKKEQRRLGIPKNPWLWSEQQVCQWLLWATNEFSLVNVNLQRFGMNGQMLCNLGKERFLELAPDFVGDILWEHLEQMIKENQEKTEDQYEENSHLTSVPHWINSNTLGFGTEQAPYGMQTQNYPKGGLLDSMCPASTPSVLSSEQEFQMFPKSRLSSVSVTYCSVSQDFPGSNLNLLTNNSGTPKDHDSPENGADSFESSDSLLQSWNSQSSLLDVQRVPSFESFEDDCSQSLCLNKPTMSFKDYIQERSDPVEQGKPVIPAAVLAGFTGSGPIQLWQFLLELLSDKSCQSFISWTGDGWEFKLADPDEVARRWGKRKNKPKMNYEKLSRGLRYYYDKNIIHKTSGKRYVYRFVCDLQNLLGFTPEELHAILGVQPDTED
The gist of the method: as §1

The target in a further assay is T12, SPDEF (Homo sapiens, UniProt O95238 1-335).
T12 sequence: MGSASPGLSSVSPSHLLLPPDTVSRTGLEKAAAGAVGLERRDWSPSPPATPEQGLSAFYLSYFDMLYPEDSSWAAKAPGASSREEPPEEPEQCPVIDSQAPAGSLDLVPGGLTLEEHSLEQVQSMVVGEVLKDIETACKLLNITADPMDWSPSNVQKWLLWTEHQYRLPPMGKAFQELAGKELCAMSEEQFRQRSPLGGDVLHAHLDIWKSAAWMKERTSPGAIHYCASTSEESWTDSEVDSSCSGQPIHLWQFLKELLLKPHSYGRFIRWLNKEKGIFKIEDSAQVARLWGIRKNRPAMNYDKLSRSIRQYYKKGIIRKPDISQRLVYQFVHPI
The gist of the method: as §1

Chain of ETV1 (P50549 whole entry): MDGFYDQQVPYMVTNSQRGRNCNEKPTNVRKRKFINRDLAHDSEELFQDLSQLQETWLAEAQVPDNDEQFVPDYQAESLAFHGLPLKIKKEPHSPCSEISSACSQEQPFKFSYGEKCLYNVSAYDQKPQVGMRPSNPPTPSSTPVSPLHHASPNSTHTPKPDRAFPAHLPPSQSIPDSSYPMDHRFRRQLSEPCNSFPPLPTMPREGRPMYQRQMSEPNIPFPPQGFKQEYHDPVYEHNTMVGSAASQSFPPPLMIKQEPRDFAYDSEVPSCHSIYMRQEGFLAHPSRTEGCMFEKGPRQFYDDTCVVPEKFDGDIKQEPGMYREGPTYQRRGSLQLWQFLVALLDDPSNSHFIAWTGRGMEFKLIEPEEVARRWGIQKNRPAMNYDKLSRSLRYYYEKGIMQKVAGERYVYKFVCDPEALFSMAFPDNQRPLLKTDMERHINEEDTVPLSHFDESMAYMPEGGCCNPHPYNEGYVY
Chain of ETV6 (P41212 whole entry): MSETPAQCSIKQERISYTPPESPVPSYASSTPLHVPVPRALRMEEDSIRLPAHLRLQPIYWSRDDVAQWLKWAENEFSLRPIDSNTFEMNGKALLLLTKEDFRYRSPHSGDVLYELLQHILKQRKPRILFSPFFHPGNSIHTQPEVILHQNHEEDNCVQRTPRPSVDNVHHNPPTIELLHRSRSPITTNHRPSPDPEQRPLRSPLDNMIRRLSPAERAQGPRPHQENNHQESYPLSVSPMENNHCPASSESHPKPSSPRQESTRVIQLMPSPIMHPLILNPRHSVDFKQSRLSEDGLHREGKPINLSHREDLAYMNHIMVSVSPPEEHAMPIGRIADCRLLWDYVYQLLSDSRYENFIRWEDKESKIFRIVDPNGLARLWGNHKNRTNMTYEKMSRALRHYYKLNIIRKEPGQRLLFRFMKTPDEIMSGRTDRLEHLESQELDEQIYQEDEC
Chain of ELF1 (P32519 whole entry): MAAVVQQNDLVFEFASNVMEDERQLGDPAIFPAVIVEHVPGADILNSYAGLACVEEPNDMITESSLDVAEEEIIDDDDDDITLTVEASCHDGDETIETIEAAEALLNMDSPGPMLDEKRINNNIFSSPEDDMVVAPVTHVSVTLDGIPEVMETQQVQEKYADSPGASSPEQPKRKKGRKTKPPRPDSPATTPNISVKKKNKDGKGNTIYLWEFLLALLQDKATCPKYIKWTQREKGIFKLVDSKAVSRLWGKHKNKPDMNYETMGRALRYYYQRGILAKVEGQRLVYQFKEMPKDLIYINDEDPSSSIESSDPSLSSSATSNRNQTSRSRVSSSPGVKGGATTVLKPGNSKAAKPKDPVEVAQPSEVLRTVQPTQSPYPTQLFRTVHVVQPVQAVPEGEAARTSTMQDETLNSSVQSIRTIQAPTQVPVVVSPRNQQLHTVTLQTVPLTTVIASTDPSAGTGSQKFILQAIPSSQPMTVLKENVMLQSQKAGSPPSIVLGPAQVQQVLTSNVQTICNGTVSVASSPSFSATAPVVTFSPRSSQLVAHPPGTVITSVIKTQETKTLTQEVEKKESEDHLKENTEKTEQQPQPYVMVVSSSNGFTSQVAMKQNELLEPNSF
Chain of SPIB (Q01892 whole entry): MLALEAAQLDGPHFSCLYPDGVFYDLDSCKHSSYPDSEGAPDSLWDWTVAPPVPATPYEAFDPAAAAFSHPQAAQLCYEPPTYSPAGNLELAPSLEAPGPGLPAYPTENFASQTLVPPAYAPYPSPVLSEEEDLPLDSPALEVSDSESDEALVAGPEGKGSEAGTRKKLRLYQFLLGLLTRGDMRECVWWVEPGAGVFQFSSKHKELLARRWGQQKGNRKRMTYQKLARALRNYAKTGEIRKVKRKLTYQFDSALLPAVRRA

Regarding GAAACC, the binding signal with ERG was 1.05 fold enrichment (6-mer frequency, TF over GST control); in the assay with ELF1, 1.04 fold enrichment (6-mer frequency, TF over GST control); in the assay with EHF, 1.04 fold enrichment (6-mer frequency, TF over GST control); in the assay with ETV5, 1.05 fold enrichment (6-mer frequency, TF over GST control); with ELF3, 1.03 fold enrichment (6-mer frequency, TF over GST control); with ETV1, 1.02 fold enrichment (6-mer frequency, TF over GST control). The binding signal with ETV7 is 1.04 fold enrichment (6-mer frequency, TF over GST control); with ETV3, 1.02 fold enrichment (6-mer frequency, TF over GST control); with ETV6 it was 1.08 fold enrichment (6-mer frequency, TF over GST control).

For AGCGTC, the binding signal in the assay with ELK1 was 1.05 fold enrichment (6-mer frequency, TF over GST control); with GABPA it was 1.07 fold enrichment (6-mer frequency, TF over GST control); in the assay with ERG, 1.1 fold enrichment (6-mer frequency, TF over GST control); in the assay with SPI1 it was 1.06 fold enrichment (6-mer frequency, TF over GST control); with SPIB, 1.04 fold enrichment (6-mer frequency, TF over GST control); in the assay with ETV5, 1.04 fold enrichment (6-mer frequency, TF over GST control). The binding signal with SPIC was 1.11 fold enrichment (6-mer frequency, TF over GST control); in the assay with ELK4, 1.01 fold enrichment (6-mer frequency, TF over GST control); in the assay with ETV1, 1.04 fold enrichment (6-mer frequency, TF over GST control); with ERF it was 1.07 fold enrichment (6-mer frequency, TF over GST control); with ETS2, 1.02 fold enrichment (6-mer frequency, TF over GST control); with SPDEF it was 1.08 fold enrichment (6-mer frequency, TF over GST control). Besides, the binding signal in the assay with ETV7 is 1.06 fold enrichment (6-mer frequency, TF over GST control); with ETV3 it was 1.01 fold enrichment (6-mer frequency, TF over GST control); with ETV6, 1.02 fold enrichment (6-mer frequency, TF over GST control).

These data come from publication PMC7862700, “An all-to-all approach to the identification of sequence-specific readers for epigenetic DNA modifications on cytosine”.
